According to PubChem BioAssay (Tox21):
Inconclusive results are not listed. The source made the active and inactive calls. The call rests on the fitted dose curve; in most records, active means well fitted cell-killing curve with a large enough effect in the repeat runs; inconclusive means weak or mixed curves, or effect the other way; inactive means flat fitted curve, though single readings scatter.

Test: qHTS RealTime-Glo MT Cell Viability Assay in HEK293 cells - 8 hour (AID 1224887); further: top concentration of the series differs between compounds; nearly all actives have a fitted effect of over 50% in size
Conditions: RealTime-Glo luminescence; series mostly up to 76.8 µM; activity change, negative = cytotoxicity: at the top concentration
In short: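 Real-time viability in HEK293: signal arises when living cells convert a prosubstrate for NanoLuc in the medium, so luminescence tracks viable cell number. Compound (23 nL, DMSO) added 5 h post-seeding; kinetic reads at 0–40 h, 37 C.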
On the % scale 0 is the no-effect control and ±100 the full control effect.

Row | SMILES | activity change, negative = cytotoxicity
1 | O=c1[nH]c2ccc(Cl)cc2o1 | 7.93% (inactive)
2 | Cc1ccc(C(C)(C)O)cc1 | -8.91% (inactive)
3 | CCCC(=O)C(=O)O | 0.0151% (inactive)
4 | CC(C)=CCC1C(=O)N(c2ccccc2)N(c2ccccc2)C1=O | 1.28% [at 35.3 µM] (inactive)
5 | CCOC(=O)/C=C/C(=O)OCC | 1.25% (inactive)
6 | Cc1ccc(CO)cc1 | 9.65% (inactive)
7 | O=C(OC(=O)c1ccccc1)c1ccccc1 | 9.38% (inactive)
8 | CC(C)=CCC/C(C)=C/CC/C(C)=C/CCC(=O)OC/C=C(\C)CCC=C(C)C | 3.04% [at 35.3 µM] (inactive)
9 | O[C@@H]1CO[C@H]2[C@@H]1OC[C@@H]2O | 5.14% [at 35.3 µM] (inactive)
10 | CCCCC(CC)CN (stereo not given) | 1.52% (inactive)
11 | COc1cc(C(=O)NCCCCCC(=O)O)cc(OC)c1OC | 14.6% [at 35.3 µM] (inactive)
12 | CC(CCC(=O)O)C(=O)O (stereo not given) | 0.911% (inactive)
13 | CCC1NC(=O)c2cc(S(N)(=O)=O)c(Cl)cc2N1 (stereo not given) | 10.2% [at 35.3 µM] (inactive)
14 | O=C1NCCN1CCO | 5.8% (inactive)
15 | C1COC1 | 6.06% (inactive)
16 | CCn1cc(C(=O)O)c(=O)c2cc(F)c(N3CCNCC3)cc21 | 9.28% [at 35.3 µM] (inactive)
17 | CO[C@]1(NC(=O)CSC(F)F)C(=O)N2C(C(=O)O)=C(CSc3nnnn3CCO)CO[C@H]21 | 11.1% [at 35.3 µM] (inactive)
18 | O=C(O)CCCCCCCCCCCBr | 0.075% (inactive)
19 | CCC(=O)OC | 1.82% (inactive)
20 | CCC(C)(C)OC | 6.21% (inactive)

Row | SMILES | activity change, negative = cytotoxicity
21 | CC(C)=CC(=O)C=C(C)C | 5.56% (inactive)
22 | CC(=O)OCC(=O)NCCCOc1cccc(CN2CCCCC2)c1 | 0.228% [at 35.3 µM] (inactive)
23 | CCCCCCCCCI | 1.54% (inactive)
24 | CCc1ccccc1 | 6.66% (inactive)
25 | Cc1ccccc1S | -17.2% [at 35.3 µM] (inactive)
26 | Cc1cscn1 | 9.22% (inactive)
27 | N#CCc1ccc(Cl)cc1Cl | -20.9% (inactive)
28 | CCCCCC[C@@H](O)C/C=C\CCCCCCCC(=O)O | 5.67% (inactive)
29 | Cc1cc(C)c(N)cc1C | 1.35% (inactive)
30 | C=CC(C)(CCC=C(C)C)OC(=O)CC(C)C (stereo not given) | -0.202% (inactive)
31 | O=C(/C=C/c1ccccc1)OCCc1ccccc1 | -1.86% (inactive)
32 | CCCCCCCCC(CCCCCC)C(=O)O (stereo not given) | 4.04% (inactive)
33 | Cc1ccco1 | 11.8% (inactive)
34 | C[C@H]1c2cccc(O)c2C(O)=C2C(=O)[C@]3(O)C(O)=C(C(N)=O)C(=O)[C@@H](N(C)C)[C@@H]3[C@@H](O)[C@@H]21 | -0.234% [at 35.3 µM] (inactive)
35 | CC1(C)[C@H](C(=O)O)N2C(=O)C[C@H]2S1(=O)=O | -1.48% [at 35.3 µM] (inactive)
36 | CO/N=C(/C(=O)N[C@@H]1C(=O)N2C(C(=O)O)=C(COC(N)=O)CS[C@H]12)c1ccco1 | -2.04% (inactive)
37 | C=CC(=O)[O-].C=CC(=O)[O-].[Zn+2] | -0.488% (inactive)
38 | O=C1c2ccccc2C(=O)C1c1ccc(Br)cc1 | -7.05% [at 35.3 µM] (inactive)
39 | CCC(OCCCOC)OC(C)=O (stereo not given) | -1.21% (inactive)
40 | COC(=O)CS | 4.76% (inactive)
